About 83,000 compounds went through this panel and 20% of them were active in at least one assay; those are over-represented in the sample as a whole.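 Method: cells in 96-well plates; compound added at one concentration; 48 h incubation; percent growth measured; values under 10 scored active.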 A number with no mark means an inactive call. Calls of active or inactive are those of the source.
System: SF-268 CNS
Assay: NCI-60 one-dose screen, 48 h (100 = growth as untreated, 0 = no growth, -100 = all killed)
Settings: 10 µM unless noted

Row | SMILES | growth
1 | CCOc1ccccc1/C=N\Nc1ccc(S(=O)(=O)c2ccc(N/N=C/c3ccccc3OCC)cc2)cc1 | 88.3%
2 | Nc1ccc(Cl)c([N+](=O)[O-])c1 | 96.7%
3 | Oc1ccc(N=Nc2nccs2)c(O)c1 | 51.5%
4 | O=C(N[C@@H]1CCCc2ccccc21)[C@H](CCC(=O)N1CCN(C2CCCCC2)CC1)N1C(=O)[C@@H](N2C(=O)OC[C@@H]2c2ccccc2)[C@H]1/C=C/c1ccccc1 | 15.8%
5 | Cc1ccc(NC(=S)/N=c2/n(-c3ccccc3)nc3n2CCN3C2=NCCN2)cc1 | 109%
6 | CCCCC1COc2cccc3c2N1C=C/C3=C\C(=O)n1ccc2ccccc21 (stereo not drawn) | 94.5%
7 | COc1cc(C)cc2oc3oc(=O)c(-c4nc5ccccc5s4)cc3c(=O)c12 | 96.6%
8 | O=C(Nc1ccccc1)Nc1ccc(C(=O)/C=C/c2ccc(N3CCCC3)cc2)cc1 | 57.6%
9 | COc1cc(C)cc2oc3oc(=N)c(C(=O)c4ccccc4)cc3c(=O)c12 | 94.4%
10 | CC[C@]12C=CCN3CC[C@@]4(c5ccc(OC)cc5N(C)[C@H]4[C@@](O)(C(=O)OC)[C@@H]1OC(=O)CCC(=O)N[C@H](Cc1c[nH]c4ccccc14)C(=O)OC)[C@@H]32 | -43% [100 µM] (active)
11 | CC(=O)OC[C@]12CC[C@@H]([C@@H](C)C(N)=O)[C@@H]1[C@H]1CC[C@@H]3[C@@]4(C)CC[C@H](OC(C)=O)C(C)(C)[C@@H]4CC[C@@]3(C)[C@]1(C)CC2 | -61% [100 µM] (active)
12 | O=c1c2c3c(sc2n2cnnc2n1Cc1ccccc1)CCCC3 | 107%
13 | COc1cc2c(c(OC)c1)C1c3cc(OC)ccc3NC(=O)N1CC2 (stereo not drawn) | 80.4%
14 | O=c1cc(-c2ccccc2)oc2cc(OCc3cn(Cc4ccc(F)cc4)nn3)cc(O)c12 | 14.4% [100 µM]
15 | CCN(CC)c1ccc2cc(NC(=O)OCCNC(=O)CCNC(=O)[C@H](CC(C)C)NC(=O)C(C)(C)NC(=O)C(C)(C)NC(=O)[C@H](CC(C)C)NC(=O)CCNC(=O)C(C)(C)NC(=O)[C@H](CC(C)C)NC(=O)CCNC(=O)[C@@](C)(CC)NC(=O)[C@H](C)NC(=O)CCNC(=O)C(C)(C)NC(=O)[C@H](C)NC(=O)[C@@H]3CCCN3C(=O)[C@@](C)(CC)NC(=O)[C@H](Cc3ccccc3)NC(=O)C3CCCN3C(=O)C(C)(C)NC(=O)C3CCCN3C(=O)C(C)(C)NC(C)=O)c(=O)oc2c1 (stereo partly drawn) | -94.6% (active)
16 | CCCCCCCCCCCCCC[n+]1cccc(C(N)=O)c1 | -24.2% (active)
17 | CCOC(CNC(=O)c1cccc([N+](=O)[O-])c1)OCC | 93.6%
18 | COc1ccc(/C=C/C=C\C(=O)c2ccc(-n3ccnc3)cc2)cc1 | 96.2%
19 | CCNc1cc2c(cc1Br)-c1ccccc1C2=O | 90%

Row | SMILES | growth
20 | C[n+]1c(-c2ccccc2)c2cc(N)ccc2c2ccccc21 | -6.88% (active)
21 | C/C=C/C1OC23CCCCC2C(C#N)(C(=N)O3)C1(C#N)C#N (stereo not drawn) | 97.6%
22 | Fc1cc2[nH]ncc2c2c3c(c(-c4cn[nH]c4)nc12)CCCC3 | 3.1% (active)
23 | CCOC(=O)c1nn(C2CCCCO2)c2ccc(NC(=O)CN3CCCC3)cc12 (stereo not drawn) | 93%
24 | Nc1nnc(CSc2nnc3n(Cc4ccccc4)c(=O)c4c5c(sc4n23)CCCC5)s1 | 41.2%
25 | O=S(=O)(NCc1ccccc1)c1ncnc2nc[nH]c12 | 110%
26 | c1cc2ccc1CNCCN1CCNCc3ccc(cc3)Oc3ccc(cc3)CNCCN(CCNCc3ccc(cc3)O2)CCNCc2ccc(cc2)Oc2ccc(cc2)CNCC1 | -88% (active)
27 | CS(=O)(=O)c1cccnn1 | 98.8%
28 | N=C(N)c1ccc(-c2ccc(-c3ccc(-c4cccs4)s3)s2)cc1F | 98.8%
29 | CCCSc1nc(N)nc2nc[nH]c12 | 108%
30 | C[C@H]1[C@H](C)CC[C@]2(C(=O)O)CC[C@]3(C)C(=CC[C@@H]4[C@@]5(C)C/C(=C/c6cccnc6)[C@H](O)C(C)(C)[C@@H]5CC[C@]43C)[C@H]12 | 21.8% [100 µM]
31 | O=C1CC(c2ccccc2)Cc2nc3ccc(Br)cc3cc21 (stereo not drawn) | 46.7%
32 | C1=C[C@H]2O[C@@H]1c1ccc3[nH]ccc3c12 | 104%
33 | CCN(CC)c1ccc(/C=C/c2ccc3cc(C)ccc3[n+]2CC)cc1 | 27.7%
34 | O=C(Nc1cc(F)cc2cccnc12)c1cnc(N2CCNCC2)cn1 | 77.4%
35 | C=CCCC1(C)NC(=O)NC1=O (stereo not drawn) | 98%
36 | CC(=O)Nc1ccc2nc3ccc(NC(C)=O)cc3[n+](-c3ccccc3)c2c1 | 97.5%
37 | CCCCCN(CCCCC)CCCCCCCCN1CCCc2ccccc21 | 86.9%
38 | O=C(O)c1cccc(CN2CCN(c3cc4c(cc3F)c(=O)c(C(=O)O)cn4C3CC3)CC2)c1O | 105%
